The list is not random: actives were taken first. Their share in the collection is about 2.7%.
GLP-1R agonist: qHTS of GLP-1 Receptor Agonists. AID 624172, 2012. HEK293 GLP-1R CRE-luciferase, luminescence, 4-6 h; cells express a hypersensitive GLP-1R form. 0.007% of 380,000 active. Potency, µM (highest dose often 45.6 µM), without a hit: at the top dose activation, hits mostly activators. Glucagon-like peptide 1 receptor (Homo sapiens), P43220; further: % of control where 0% means no effect
GLP1R inv ag: qHTS of GLP-1 Receptor Inverse Agonists (Inhibition Mode). HEK293 GLP-1R CRE-luciferase, luminescence, 24 h; GLP-1R form is constitutively active. 1.6% of 410,000 active. Glucagon-like peptide 1 receptor (Homo sapiens), P43220. AID 624417, 2012. Potency, µM (series often up to 38.3 µM), for the others: at the top dose activity change, negative = inhibition, most hits filed as inhibitors; further: on the % scale 0 is the no-effect control and ±100 the full control effect; nearly all actives have a fitted effect of over 55% in size
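Readout was luciferase luminescence, measured 12 min after detection reagent at room temperature. Beforehand, GLP-1R reporter HEK293 cells had sat 12 h, then received compounds for 24 hr at 37 deg C.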
IDH1 R132H inh: qHTS for Inhibitors of mutant isocitrate dehydrogenase 1 (IDH1): qHTS | Potency, µM (top dose mostly 76.6 µM), for the others: at the top dose activity change, negative = inhibition, most hits filed as inhibitors | IDH1-R132H enzyme, NADPH consumption, diaphorase/resazurin fluorescence | Isocitrate dehydrogenase [NADP] cytoplasmic (Homo sapiens), O75874 | 0.093% of 390,000 active; further: on the % scale 0 is the no-effect control and ±100 the full control effect; nearly all actives have a fitted effect of over 65% in size
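IDH1-R132H (0.5 ug/mL dispensed) in pH 7.5 Tris buffer was preincubated 30 min with compound, then given a substrate mix of 0.016 mM NADPH and 2 mM alpha-KG for 80 min at room temperature; remaining NADPH was read by diaphorase/resazurin fluorescence.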
TrxR1 substrate: qHTS Assay for Substrates of Mammalian Selenoprotein Thioredoxin Reductase 1 (TrxR1): qHTS; Thioredoxin reductase 1, cytoplasmic (Rattus norvegicus), O89049; purified TrxR1 substrate turnover, NADPH consumption readout; Potency, µM (titrated, usually from 114 µM), for the others: top-dose activity change, negative = substrate turnover; 0.01% of 390,000 active; AID 588456, 2011; further: on the % scale 0 is the no-effect control and ±100 the full control effect; nearly all actives have a fitted effect of over 50% in size
Target sequence (O89049 whole entry, looked up): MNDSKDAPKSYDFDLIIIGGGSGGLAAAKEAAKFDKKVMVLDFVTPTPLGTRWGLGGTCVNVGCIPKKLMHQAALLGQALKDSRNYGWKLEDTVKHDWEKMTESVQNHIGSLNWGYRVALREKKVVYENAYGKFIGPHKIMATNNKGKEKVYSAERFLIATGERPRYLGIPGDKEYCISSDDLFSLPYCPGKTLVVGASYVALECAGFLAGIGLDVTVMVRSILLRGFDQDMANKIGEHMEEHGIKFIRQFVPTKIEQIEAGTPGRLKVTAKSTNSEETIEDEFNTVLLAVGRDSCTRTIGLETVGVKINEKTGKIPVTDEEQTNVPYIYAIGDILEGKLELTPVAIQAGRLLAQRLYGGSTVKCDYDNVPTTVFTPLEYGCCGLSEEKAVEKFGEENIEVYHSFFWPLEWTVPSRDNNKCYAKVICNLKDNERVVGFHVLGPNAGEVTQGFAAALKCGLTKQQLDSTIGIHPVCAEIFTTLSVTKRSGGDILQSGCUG
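Rat TrxR1, dispensed at 90 nM, was prereduced with 400 uM NADPH (final) for 5 min at ~22 deg C, then incubated with compound 15 min before 400 uM selenite. A first-read NADPH fluorescence drop versus no-compound background flagged substrates.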
HEK293 tox: qHTS of GLP-1 Receptor Inverse Agonists: Cytotox Screen. 0.13% of 410,000 active. Potency, µM (doses to about 38.3 µM), for the others: at the top dose activity change, negative = inhibition, hits mostly inhibitors. HEK293 cAMP-luciferase reporter cells, luminescence, 24 h;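 further: loss of luciferase light is scored as toxicity; on the % scale 0 is the no-effect control and ±100 the full control effect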
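Seeding density was 200 cells/uL; after overnight-length (12 h) culture, 23 nL compounds went on for 24 h at 37 °C. Readout used a luciferase detection reagent, luminescence taken after 12 min at room temperature.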
rTrxR1 inhibitor: qHTS Assay for Inhibitors of Mammalian Selenoprotein Thioredoxin Reductase 1 (TrxR1): qHTS | recombinant rTrxR1, NADPH fluorescence consumption, selenite substrate | AID 588453, 2011 | 1% of 390,000 active | Potency, µM (series often up to 114 µM), inactives show at the top dose activity change, negative = inhibition, most hits filed as inhibitors; further: on the % scale 0 is the no-effect control and ±100 the full control effect; nearly all actives have a fitted effect of over 65% in size
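Rat TrxR1 (90 nM in the dispensed reagent) was pre-reduced with 400 uM NADPH for 5 min at room temperature, then incubated with compound for 15 min. After 400 uM selenite was added, NADPH fluorescence (Ex 340/Em 450 nm) was followed for 8 min.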
An asterisk follows results filed as active; ? = inconclusive; nt = no result given; ! = not confirmed by another sample; [ ] = remark or other dose. The call rests on the fitted dose curve; in most records, active means well fitted curve in the direction sought with a large enough effect; inconclusive means small, poorly fitted or top-dose-only effect, or another doubt; inactive means no such curve, though single readings can be large; an effect the other way counts as inactive or inconclusive. Potency means the concentration at half of the fitted maximal effect.

SMILES | GLP-1R agonist | GLP1R inv ag | IDH1 R132H inh | TrxR1 substrate | HEK293 tox | rTrxR1 inhibitor
CC1=C(C(=O)OCC(Cl)(Cl)Cl)N2C(=O)C(NC(=O)Cc3ccccc3)C2SC1 (configuration not stated) | 1% | -7% | 3% | -1% | 12% | 16%[57.1 µM]
O=C1C(=Cc2ccco2)CCC1=Cc1ccco1 | -14% | 9% | 6% | 4%[57.1 µM] | -8% | 2.8µM*
OC(C1=C/C(=C\c2ccncc2)c2ccccc21)c1ccncc1 (configuration not stated) | nt | nt | nt | -6% | nt | -9%
Cc1ccc(C2CC(=O)NC(SCc3ccccc3)=C2C#N)cc1 (configuration not stated) | 6% | 8.9µM* | 8% | -6% | -7% | 7%
Cc1ccc(NC(=O)C(OC(=O)c2ccc(O)cc2)c2ccccc2)cc1Cl (configuration not stated) | -4% | 1% | 5% | 1% | -1% | 19%
COc1ccc(OCC(=O)Nc2c(C(=O)N3CCN(C)CC3)oc3ccccc23)cc1 | 3% | 11% | 0% | 2%[57.1 µM] | -4% | 12%[57.1 µM]
CCOC(=O)c1nnn(-c2nonc2-n2cccc2)c1CCl | 0% | -20% | 3% | 13% | 10% | 13µM*
COc1ccc(N2CCN(CC(O)COC(c3ccc(F)cc3)c3ccc(F)cc3)CC2)cc1 (configuration not stated) | -1% | ? | -1% | -9% | -25% | 15%
CCCn1c2ccc(C)cc2c2nnc(SCCN3CCCCC3)nc21 | 15% | 7.1µM*! | 12% | 1% | -13% | 5%
Cc1ccc(/C=C/c2onc(C)c2S(=O)(=O)N2CCC(C(=O)NCc3ccc(C)o3)CC2)cc1 | nt | -12% | -8% | -9%[57.1 µM] | 3% | -17%[57.1 µM]
COc1ccc(OC)c(NC(=O)CN(c2ccc(C)cc2)S(=O)(=O)c2c(C)noc2C)c1 | 4% | 10µM* | 5% | 0% | -23% | 17%
Cc1ccccc1OCCn1cc(C(=O)c2ccco2)c2ccccc21 | nt | ? | 6% | -2% | -10% | 34%
COc1ccccc1C(=O)Nc1ccc(C(=O)OCc2cc(=O)n3nc(C4CC4)sc3n2)cc1 | nt | -1% | 10% | 6%[57.1 µM] | -8% | 11%[57.1 µM]
CC(=O)Nc1ccc(Cl)c(C(N)=O)c1 | -6% | 0% | -3% | 6% | 12% | 10%
CN1CCc2nc3sc(C(=O)Nc4c(F)cccc4F)c(N)c3cc2C1 | nt | 24% | 29% | 6% | 6% | -8%
Cc1ccc(S(=O)(=O)c2ccc([N+](=O)[O-])cn2)cc1 | -4% | 7.9µM* | 14% | -8% | ? | 0.45µM*
COc1ccc(-c2noc(N(c3ccc(F)c(Cl)c3)c3nc(-c4ccc(OC)c(OC)c4)no3)n2)cc1OC | 0% | -7% | 24% | -3% | 5% | 0%
O=C(Nc1ccc(F)cc1)c1cc(S(=O)(=O)Nc2ccc(F)cc2)cs1 | -17% | 10µM* | 3% | -9% | -30% | ?
CC(=O)Nc1cccc(C(=O)N2CCN(S(=O)(=O)c3ccc(C4CCCCC4)cc3)CC2)c1 | 10% | 5µM* | -8% | -8% | -16% | 13%
COc1ccc(F)cc1S(=O)(=O)NCC(c1ccco1)S(=O)(=O)c1cccs1 (configuration not stated) | nt | -1% | 4% | 3%[57.1 µM] | 1% | ?
Cc1cccc(NC(=O)CN(C)C(=O)c2ccc(N3CCCCCC3)c([N+](=O)[O-])c2)c1C | 13% | 11µM* | 5% | -7%[57.1 µM] | -23% | 8%[57.1 µM]
O=S(=O)(c1cccs1)N1CN(Cc2ccccc2)c2nc3ccccc3nc21 | 0% | ? | 3% | 4%[57.1 µM] | -1% | 2%[57.1 µM]
Cc1ccc(S(=O)(=O)CS(=O)(=O)c2ccc(C)cc2)cc1 | 4% | 2% | 1% | -1%[11.4 µM] | -11% | -18%[11.4 µM]
Cc1ccc(C(=O)NC(=C(Cl)Cl)S(=O)(=O)c2ccc(C)cc2)cc1 | -13% | ? | -5% | -10% | ? | ?
Cc1ccc(N(C)C(CNS(=O)(=O)c2ccccc2)c2ccccc2)cc1 (configuration not stated) | nt | 10µM* | nt | -1% | 2% | 18%
SMILES | GLP-1R agonist | GLP1R inv ag | IDH1 R132H inh | TrxR1 substrate | HEK293 tox | rTrxR1 inhibitor
CCOC(=O)N1CCN(CCC(=O)c2ccc(Br)cc2)CC1 | -2% | 7% | 0% | 11%[57.1 µM] | 11% | 1µM*
CCCCCC(=O)N1C[C@@H](n2cc(-c3ccc(F)cc3)nn2)[C@H](O)C[C@@H]1c1ccc(OC)cc1 | 1% | 11µM* | 11% | nt | -11% | nt
Cc1ccc(-n2ncc(Br)c(Br)c2=O)cc1 | -8% | ? | 0% | 3% | ? | 10µM*
CCCN1C(=O)c2[nH]nc(-c3ccccc3O)c2C1c1ccc(OCc2ccccc2)c(OC)c1 (configuration not stated) | nt | ? | -26% | -2% | -10% | 7%
CC(=O)O[C@@H]1[C@@]2(C)O[C@H]2CC[C@]23O[C@H]2[C@H](OC3=O)C2=C(C)C(=O)O[C@@]21O | -4% | 6% | 22% | 18% | 2% | 50µM*
O=C1S/C(=C/c2ccc(N3CCOCC3)o2)C(=O)N1Cc1ccc(F)cc1 | 2% | -9% | 13% | -4% | 3% | 8.9µM*
O=C(CN1C(=O)c2cccc3cccc(c23)C1=O)N1CCCCCC1 | -2% | 7.9µM* | 5% | 49% | -12% | 27%
CCOC(=O)/C=C/C(=O)Nc1nccs1 | -21% | ? | 8% | -3% | ? | 50µM*
CC(C)(C)OC(=O)N1CCC(c2c(C(=O)NCc3cccc(Cl)c3)cnn2-c2ccc(F)cc2)CC1 | nt | 0% | 13% | -3% | -1% | 14%
O=C(/C=C/c1ccco1)NCC1CCCO1 (configuration not stated) | -1% | -6% | 6% | -2% | -1% | 28µM*
O=C(/C=C/c1ccco1)Nc1nc(-c2ccccc2)cs1 | -9% | -4% | 5% | -9% | -7% | -11%
Cc1ncoc1C(=O)N1CCc2c([nH]c3ccccc23)C1C1CCCCC1 (configuration not stated) | -10% | 10µM* | -10% | 2% | 67% | 17%
O=C(CNC(=O)c1cccnc1)c1ccc(F)cc1 | nt | nt | nt | -1% | nt | 0%
CC(=O)C1=C(c2ccccc2)N(C(C)=O)n2c(nnc2C2CCCCC2)S1 | nt | 13µM* | ? | 3%[57.1 µM] | -1% | -4%[57.1 µM]
N.N.O=C(O)C1(C(=O)O)CCC1.[Pt+2] | nt | nt | nt | 14%[57.1 µM] | nt | 0.95µM*
COC(=O)c1ccccc1NC(=O)N1CCC(N2CCN(Cc3ccc(F)cc3)C(=O)C2=O)CC1 | nt | 14% | -10% | 8%[57.1 µM] | -6% | 11%[57.1 µM]

Screening data deposited in PubChem by National Center for Advancing Translational Sciences (NCATS).
